From PubChem BioAssay AID1159580 (chemical genetic matrix, 2015)
Among all 5,500 compounds or so, about 2,000 (36%) were called active. Another 18% or so got no clear call; they are omitted. Cut-off read from the data, not from the text of the source: active = normalized growth mostly below about 0.91 (no sharp cut-off); inconclusive = no clear call, values can overlap the other calls; inactive = mostly above about 0.92. The list shows a part of the results.

Experiment: chemical genetic growth profiling, strain panel (AID 1159580);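 note: tested at 20 µM; growth read once vehicle control cultures reached saturation at 30 °C; 1 = growth at the plate median or of vehicle wells; lower values mean less growth of the strain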
Conditions: S. cerevisiae deletion strains, growth OD

Measured: normalized growth

C=CCCCCCCCCCCCC(O)CC(O)CO (centres undefined)
active: locus YBR021W, strain FUR4, hits give low values 0.751 | locus YDL035C, strain GPR1, hits give low values 0.822 | locus YDR101C, strain arx1, hits give low values 0.899 | locus YDR318W, strain mcm21, hits give low values 0.872 | locus YDR502C, strain sam2, hits give low values 0.912 | locus YER167W, strain BCK2, hits give low values 0.872 | locus YGL086W, strain mad1, hits give low values 0.875 | locus YGR078C, strain PAC10, hits give low values 0.832 | locus YGR135W, strain pre9, hits give low values 0.887 | locus YHR079C, strain IRE1 (second series), hits give low values 0.883 | locus YHR129C, strain ARP1, hits give low values 0.903 | locus YIL066C, strain RNR3, hits give low values 0.784
inactive: locus YAL013W, strain DEP1, hits give low values 0.952 | locus YAL021C, strain ccr4, hits give low values 0.987 | locus YAL026C, strain drs2, hits give low values 1.01 | locus YAL030W, strain snc1, hits give low values 1 | locus YBL061C, strain skt5, hits give low values 1 | locus YBR009C, strain hhf1, hits give low values 1 | locus YBR023C, strain chs3, hits give low values 1 | locus YBR171W, strain sec66, hits give low values 0.986 | locus YBR229C, strain ROT2, hits give low values 0.974 | locus YBR231C, strain swc5, hits give low values 0.997 | locus YBR279W, strain paf1, hits give low values 0.981 | locus YCL011C, strain gbp2, hits give low values 0.992 | locus YCL016C, strain dcc1, hits give low values 0.987 | locus YCL029C, strain bik1, hits give low values 0.968 | locus YCL061C, strain MRC1, hits give low values 0.985 | locus YCL069W, strain vba3, hits give low values 0.991 | locus YCR088W, strain abp1, hits give low values 0.99 | locus YDL005C, strain med2, hits give low values 0.987 | locus YDL040C, strain nat1, hits give low values 0.998 | locus YDL074C, strain BRE1, hits give low values 0.82 | locus YDL101C, strain DUN1, hits give low values 0.949 | locus YDL134C, strain PPH21, hits give low values 0.951 | locus YDL185W, strain tfp1, hits give low values 0.989 | locus YDL192W, strain arf1, hits give low values 0.921 | locus YDR001C, strain nth1, hits give low values 0.987 | locus YDR069C, strain doa4, hits give low values 1.01 | locus YDR137W, strain rgp1, hits give low values 1.01 | locus YDR150W, strain NUM1, hits give low values 0.992 | locus YDR159W, strain sac3, hits give low values 0.99 | locus YDR162C, strain NBP2, hits give low values 0.948 | locus YDR195W, strain ref2 1.01 | locus YDR297W, strain sur2, hits give low values 0.996 | locus YDR334W, strain swr1, hits give low values 1 | locus YDR335W, strain msn5, hits give low values 0.998 | locus YDR388W, hits give low values 0.98 | locus YDR392W, strain spt3, hits give low values 0.918 | locus YEL003W, strain gim4, hits give low values 0.993 | locus YEL037C, strain rad23, hits give low values 1.01 | locus YEL061C, strain CIN8 (second series), hits give low values 0.994 | locus YEL061C, strain CIN8, hits give low values 0.962 | locus YER015W, strain faa2, hits give low values 0.99 | locus YER016W, strain bim1, hits give low values 0.997 | locus YER110C, hits give low values 0.969 | locus YER111C, strain swi4, hits give low values 0.991 | locus YER155C, strain BEM2 (second series), hits give low values 0.986 | locus YER155C, strain BEM2, hits give low values 0.97 | locus YFR010W, strain ubp6, hits give low values 1 | locus YGL078C, strain dbp3, hits give low values 0.967 | locus YGL167C, strain pmr1, hits give low values 0.998 | locus YGL173C, strain kem1, hits give low values 0.996 | locus YGL227W, strain vid30, hits give low values 0.981 | locus YGL240W, strain doc1, hits give low values 0.993 | locus YGL248W, strain PDE1, hits give low values 0.927 | locus YGL253W, strain hxk2, hits give low values 1 | locus YGR229C, strain SMI1, hits give low values 0.947 | locus YGR252W, strain gcn5, hits give low values 0.785 | locus YHR013C, strain ard1, hits give low values 0.966 | locus YHR027C, strain rpn1, hits give low values 0.995 | locus YHR030C, strain SLT2, hits give low values 0.974 | locus YHR094C, strain hxt1, hits give low values 0.985 | locus YHR142W, strain chs7, hits give low values 1.01 | locus YHR200W, strain rpn10, hits give low values 0.961 | locus YIL073C, strain SPO22, hits give low values 0.992 | locus YIL125W, strain kgd1, hits give low values 0.977 | locus YIR030C, strain dcg1, hits give low values 0.942 | locus YJL092W, strain hpr5, hits give low values 0.992 | locus YJL095W, strain BCK1 (second series), hits give low values 0.99 | locus YJL095W, strain BCK1, hits give low values 0.937 | locus YJL115W, strain asf1, hits give low values 0.993 | locus YJL129C, strain trk1, hits give low values 0.985 | locus YJL134W, strain LCB3, hits give low values 0.995 | locus YJL154C, strain vps35, hits give low values 0.987 | locus YJL164C, strain tpk1, hits give low values 0.997 | locus YJL166W, strain qcr8, hits give low values 0.99 | locus YJL168C, strain set2, hits give low values 0.974 | locus YJL187C, strain SWE1 (second series), hits give low values 0.913 | locus YJL187C, strain SWE1, hits give low values 0.996
